High-throughput results: PubChem, several laboratories
Shown are actives, neighbours in structure and some others; about 1.5% of the full set was active somewhere.
TLR9-MyD88 inh – TLR9-MyD88 interaction inhibition; Q9NR96+Q99836; CHO BLA complementation TLR9-MyD88, CCF4 FRET ratio; AID 504734; 340,000 compounds, 0.21% hits; inhibition, % at 4.98 µM;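 active = inhibition above the mean over all tested compounds plus 3 SD, cut at about 21% in these data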;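 note: 0% = DMSO only wells and 100% = clavulanate BLA inhibitor control wells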
ABHD5-PLIN5 inh – inhibitors of human ABHD5-perilipin-5 interaction | inhibition, % at 4 µM | Split G. princeps luciferase complementation, luminescence, 4 h | 360,000 compounds, 0.78% hits;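 active = inhibition above the mean inhibition across every tested compound plus 3 SD, cut at about 22% in these data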;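 note: 0% = DMSO only wells and the 100% control is not disclosed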
NOD2-RIPK2 inh – blocks binding of human NOD2 to RIPK2. CHO BLA complementation NOD2-RIPK2, CCF4 ratio. 360,000 compounds, 0.38% hits. O43353. AID 624267. inhibition, % at 4.98 µM; in the data active = inhibition above about 21%;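 note: 0% = vehicle only and 100% = reference blocker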
TLR4 MyD88 comp – TLR4-MyD88 interaction inhibition in cells. O00206+Q99836. HeLa CL3-4 TLR4/MyD88 BLA complementation, FRET ratio. inhibition, % at 8.4 µM. 200,000 compounds, 0.18% hits; in the data active = inhibition above about 25%;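 note: 0% = vehicle and 100% = reference inhibitor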
NTR1 agonist – agonists of human neurotensin receptor NTR1 | activation, % at 20 µM | NTR1-U2OS beta-arrestin-GFP spot imaging, agonist mode | P30989 | 330,000 compounds, 0.17% hits;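 active = activation at or above 40% of the spot to cytoplasm intensity ratio, with at least 20 cells analyzed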;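 note: 0% = DMSO without peptide and 100% = 100 nM NTR1 peptide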
B2AR ag – activates human beta-2 adrenergic receptor causing internalization. P07550. Am2.2-beta2AR cells, FAP receptor internalization, flow cytometry. response, % (no concentration beside the values). 340,000 compounds, 0.43% hits;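 active = response above a set limit, near 3 SD of response in nonfluorescent compounds, cut at about 42% in these data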
Target sequence (P07550 whole entry, looked up): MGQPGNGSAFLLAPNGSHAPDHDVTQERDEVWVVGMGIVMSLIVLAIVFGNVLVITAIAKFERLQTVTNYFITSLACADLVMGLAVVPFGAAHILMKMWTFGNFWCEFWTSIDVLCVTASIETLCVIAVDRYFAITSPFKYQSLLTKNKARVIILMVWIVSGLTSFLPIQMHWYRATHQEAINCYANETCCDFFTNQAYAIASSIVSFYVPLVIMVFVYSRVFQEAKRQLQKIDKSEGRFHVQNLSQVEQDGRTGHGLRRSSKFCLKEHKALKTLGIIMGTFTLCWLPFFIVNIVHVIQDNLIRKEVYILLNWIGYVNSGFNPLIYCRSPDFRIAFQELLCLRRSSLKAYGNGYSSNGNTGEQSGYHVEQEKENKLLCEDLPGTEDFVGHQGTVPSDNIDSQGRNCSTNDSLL
NOD2-RIPK2 conf – confirmation of human NOD2-RIPK2 interaction inhibitors; 1,200 compounds, 70% hits; shares compounds with NOD2-RIPK2 inh; CHO cells, NOD2-RIPK2 BLA complementation, CCF4 FRET; inhibition, % at 4.98 µM;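 active = mean inhibition across replicates above a set limit taken from the earlier primary screen, cut at about 21% in these data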;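 note: 0% = DMSO-only wells and the high end = clavulanate BLA-blocked wells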
NOD2 BLA counter – hits BLA reporter in NOD2-RIPK2 inhibitor counterscreen; shares compounds with NOD2-RIPK2 inh; inhibition, % at 4.98 µM; AID 624371; 1,200 compounds, 57% hits; CHO BLA reporter, CCF4 FRET ratio;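 active = mean inhibition above the low-control mean inhibition plus three low-control SD, cut at about 11% in these data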;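 note: 0% = DMSO only wells and 100% = clavulanate high control wells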
* marks the source's active call; other numbers are inactive results; x = not tested or not shown.

SMILES | TLR9-MyD88 inh | ABHD5-PLIN5 inh | NOD2-RIPK2 inh | TLR4 MyD88 comp | NTR1 agonist | B2AR ag | NOD2-RIPK2 conf | NOD2 BLA counter
O=C(NCc1cccc(C(F)(F)F)c1)c1ccc2sc([C@H]3C[C@H](O)[C@@H](CO)O3)nc2c1 | x | -0.2 | 0.8 | x | x | x | x | x
O=C(/C=C/c1ccc([N+](=O)[O-])cc1)NCc1cccnc1 | -10.7 | 1.3 | -5.6 | -3.0 | -0.8 | -6.2 | x | x
CCOCCCNC(=O)/C(C#N)=C/c1ccc([N+](=O)[O-])o1 | 19.9 | 8.1 | 25.7* | 24.1 | -1.0 | 5.3 | 53.9* | 27.0*
CC(C)c1ccc2c(c1)C1(NN=C(c3ccccc3)S1)C(=O)N2 (centres undefined) | 13.3 | -13.7 | 25.6* | 12.3 | 5.7 | 5.1 | 6.0 | 9.3
O=C(Nc1cccc2ccccc12)c1csc([C@@H]2O[C@H](CO)[C@H](O)[C@H](O)[C@H]2O)n1 | x | -0.5 | -2.8 | x | x | x | x | x
O=C(N/N=C/c1c[nH]c2ccccc12)C1CC1c1ccccc1 (centres undefined) | -5.0 | -3.2 | 6.5 | 2.3 | 22.8 | 1.1 | x | x
Cc1cccc(C)c1NC(=O)Nc1nc(CN(C)C)cs1 | x | 2.5 | -1.5 | x | x | x | x | x
CCC(CC)C(=O)N(C)c1c(C)nc2c(OCc3ccccc3C(=O)OC)cccn12 | x | -2.3 | 6.6 | x | x | x | x | x
CCNC(=O)C1(C)CCN(C(=O)CCc2ccccc2)C1 (centres undefined) | x | -0.3 | -7.9 | x | x | x | x | x
O=C(NC1CCCCC1)C(c1ccccc1F)n1c(=O)c(-c2cc3ccccc3[nH]2)nc2ccccc21 (centres undefined) | x | 3.0 | 44.5* | x | x | x | 41.9* | 66.3*
CC(NC(=O)COC(=O)CNC(=O)C1CCCCC1)c1ccccc1 (centres undefined) | -8.6 | 0.1 | -5.2 | x | 1.4 | -3.1 | x | x
CC(C)(C)NC(=O)C(c1ccncc1)n1c(=O)c(-c2cc3ccccc3[nH]2)nc2ccccc21 (centres undefined) | x | 0.7 | 49.2* | x | x | x | 48.2* | 67.5*
CCCCCOc1ccc(Br)cc1/C(C)=N/NC1=NCCN1 | 9.4 | 6.9 | 22.6* | 5.2 | 10.1 | 43.7* | 22.3* | -1.9
CC(C)(C)OC(=O)[C@H](Cc1ccccc1)NC(=O)c1nc[nH]c1C(=O)N1CCN(C(=O)OC(C)(C)C)CC1 | 0.1 | 1.8 | 7.4 | x | -1.6 | -4.6 | x | x
CCOC(=O)C1CCCN(S(=O)(=O)c2ccc3c4c(cccc24)C(=O)N3CC)C1 (centres undefined) | 5.5 | -8.9 | 27.0* | x | 2.5 | 9.7 | 25.2* | 25.1*
Cc1ccc(-c2nn(-c3ccccc3)cc2C=C2SC(=S)N(CCS(=O)(=O)O)C2=O)cc1 | x | 9.3 | -5.4 | x | x | x | x | x
CCN(CC)S(=O)(=O)c1ccc(N/N=C/c2ccc(O)cc2)nc1 | -8.1 | -0.2 | 39.5* | -5.8 | -0.2 | 13.4 | 1.8 | 2.7
CCN(CC)Cc1c(O)ccc2cc(-c3nc4ccccc4n3C)c(=O)oc12 | -1.6 | 0.3 | 28.6* | x | 0.1 | 4.8 | 34.9* | 56.2*
CCn1c(NCc2cc(Cl)ccc2O)nc2ccccc21 | -4.9 | -3.1 | 45.8* | x | 5.5 | -5.2 | -1.4 | -1.1
COC(=O)Nc1ccc(S(=O)(=O)N2CCCc3ccccc32)cc1 | -2.5 | -1.1 | 10.6 | -3.4 | 4.5 | 8.2 | x | x
COc1ccc2c3c(cccc13)C(=O)CC2 | 0.5 | 9.6 | 26.8* | x | x | 9.9 | 1.6 | 4.7
Cc1ccc(SC(C)C(=O)Nc2ccccc2-c2ccccc2)cc1 (centres undefined) | -6.1 | -8.9 | 42.9* | -9.9 | 2.0 | 10.1 | 2.9 | -2.5
COc1ccc(C(=O)NNC(=O)c2cc3ccccc3cc2O)cc1 | 10.2 | -0.3 | 31.4* | x | 0.2 | 6.4 | 4.6 | 7.5
CCOc1ccc2nc3ccc4[nH]onc4c3c2c1 | 16.7 | 3.2 | 33.7* | 33.8* | 5.0 | 8.6 | 28.1* | 37.4*
N#Cc1cccc(C(=O)C(=O)N2CCN(C(=O)OCc3ccccc3)CC2)c1 | x | 0.2 | -7.7 | x | x | x | x | x
CCOC(=O)[C@]12CCCC=C1N(Cc1cccc3ccccc13)C(=O)[C@H](CC(=O)N1CCN(C(=O)C3CC3)CC1)C2 | x | 7.2 | 6.0 | x | x | x | x | x
CC(C)(C)OC(=O)N1Cc2cc3ccccc3nc2C1 | 5.5 | 2.1 | -8.1 | x | x | x | x | x
CN1C(=O)c2cccc3c(S(=O)(=O)N(C)C)ccc1c23 | 9.8 | 5.9 | 21.9* | x | 0.0 | -5.7 | 10.8 | 16.2*
